test system: VDR:RXRa (NR concentration 270 nM, RXRa partner concentration 90 nM); assay: PBM binding z-score (relative to random genomic background probes); higher = stronger binding; sequences stand for … in GC…GCGATTGACAGCGTAGAATGAAGG
Procedure: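 Protein-binding microarray (Agilent 4x180K custom design, double-stranded 60-nt probes: 5' GC cap, 34-nt variable region, 24-nt constant primer region; full probe sequence given). Purified or IVT nuclear receptor:RXRα heterodimers (3:1 NR:RXRα, mostly 270:90 nM) or homodimers were incubated for 1 h in PBS with 2% milk and no ligand, then detected with Alexa488 antibodies. Fluorescence from o1-orientation probes (~5 replicates averaged) was converted to z-scores against 500 random hg19 background probes. Variable regions are seed direct-repeat (DR0–DR5) sites, all their single-nucleotide variants and half-site ablations.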

Compared with CAAACCAGGTCACGAAAGGTCAAAGTCGAATGAC, CTCGAAAGGTCGAGCTCAGGTGAGTATACCAAAC is lower in PBM binding z-score: 7.16 for the first, 2.71 for the second.

Compared with CCGAGTAGGTTAGGAGGGGGCATTCAGTGCGAAT, CTATGTAGGTTCAGGGGGTCATTCAGTTTGAAAG is higher in PBM binding z-score: 4.91 for the first, 6.91 for the second.

Going from ATATGTAGGTTAAGGTCATTCAGAAAGTAGGGAA to ATCGAAAGGTCGTGAGGTGACTATACAGAAAGGC, the PBM binding z-score falls from 4.69 to 3.64.

Going from CAAACTAGGTCACCGTAAGGTCAAAGTCCGCATG to TAGCCTAGGTCATTGGACCAGTATAGTACGCATC, the PBM binding z-score falls from 6.28 to 2.08.

First: CTCCAAAGGTCGGTTGAGGTGAGTATACGGATAA
Second: CCGAGTAGGTGACGAGGGGGCATTCAGTGCGAAT
The PBM binding z-score of the first is lower: 2.42 for the first, 4.37 for the second.

First: CAAAGTAGGTCACGAAAGGTCAAAGTCGAATGAC
Second: CCTAGCAGGCCAATCGGGGTCACTCAAGGCTTGA
The PBM binding z-score of the first is higher: 6.82 for the first, 5.36 for the second.

Going from CAAACTAGGTCACCGGAAAGTCAAAGTCCGCATG to ATATGTAGCTTAGGGTCATTCAGAAAGTAGGGAA, the PBM binding z-score rises from 2.61 to 4.27.

Going from TGAATGAGGTGAAAGATCAGGGAACGTGGCGTCG to TCGAGTAGATTACGGGGGCATTCAGGGATGAAGA, the PBM binding z-score rises from 0.449 to 2.83.

Going from AATACAGGGTCACTAGGTCAGAGTAGGTACGAAT to CCGACGGGGGCAGAAAGGTTACCATACCATCCGG, the PBM binding z-score falls from 5.25 to 4.49.

Compared with TTACCAAGGTGACCTGAGGTCGTTGATCCAACTC, ATATGTAGGTAACATCCGGGTCATTCAGGCTATG is lower in PBM binding z-score: 4.87 for the first, 3.75 for the second.

Going from GATACAGGGTCAAGGCCAGAGTACGCGTATTGAT to CAAACTAGGTCAAAGGTCAAGGTCGAGCCAACCA, the PBM binding z-score rises from 4.28 to 6.86.

Going from ATATGTAGGTTAGGGGCATTCAGAAAGTAGGGAA to GCTCGGAGGACAAGGTCAGGGCTTTGTCCGTAGA, the PBM binding z-score rises from 1.44 to 1.64.

Going from CTATGTAGGTTAAGGGGGGCATTCAGTTTGAAAG to TAGCCTAGGTCAGATCGGGGCAGTATACGCTATA, the PBM binding z-score falls from 6.21 to 1.56.

Compared with CGTCCAAGGTCATAAGAGGTCAGTGAAGACAGAT, GCTGCTAGGTCAGGTTGGTCAACTAACGGGTACG is lower in PBM binding z-score: 6.96 for the first, 0.9 for the second.

Going from CCGACTGGGGCAAAGGTTACCACACTCAGTACGA to ATTTGTAGGTTATCGGGTCATTCAGTTTGCGCAT, the PBM binding z-score rises from 1.81 to 5.57.

Compared with CGTCCAAGGTCACCAGGTCAGTGAAAGCGACGTG, TCGAGTAGGTTACGGGGGCAATCAGGGATGAAGA is lower in PBM binding z-score: 5.3 for the first, 3.22 for the second.

Going from ATCGAAAAGTCGAAGGTGAGTATACCCACCCGAA to CCTACTGTGCCATTCAGAGGTCATTGATCATATG, the PBM binding z-score rises from -0.47 to 4.25.

Compared with CGAACTAGGTCAAAGGACAGTCAAAGGCGACGTA, TATACTGGGTCAAAGGCCAGAGTACGAATGTCGA is higher in PBM binding z-score: 1.69 for the first, 2.38 for the second.

Compared with CCTTACGGGTCACGGGGTTATAGCACGACGAGCG, TCGAGTAGGTAACGGGGGCATTCAGGGATGAAGA is lower in PBM binding z-score: 5.75 for the first, 3.38 for the second.

First: TCTAGTTGGTCACGGAGGTCACACGCGACGGGTA
Second: CGAACTAGGTCAAAGGACAGTGAAAGGCGACGTA
The PBM binding z-score of the first is higher: 5.87 for the first, 1.32 for the second.

— the supplement of paper PMC6555819
